From PubChem BioAssay (NCATS)
Results filed as inconclusive are left out. Unmarked numbers belong to inactive results. The source made the active and inactive calls. The call rests on the fitted dose curve; in most records, active means well fitted inhibition curve with a large enough effect; inconclusive means small, poorly fitted or top-dose-only effect; inactive means no such curve, though single readings can be large or run the other way.

Assay: qHTS to identify inhibitors of the type 1 interferon - major histocompatibility complex class I in skeletal muscle: primary screen against the NCATS Mechanism Interrogation Plate v5.0 (MIPE) Libary (AID 1347411); further: nearly all actives have a fitted effect of over 65% in size;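 on activity change, negative = inhibition: plate controls were vehicle for no effect and reference inhibitor for full effect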
Conditions: iHSKM cells + IFN-b, HiBiT-tagged MHC-I luminescence, 24 h; series mostly up to 45.8 µM; activity change, negative = inhibition: at the top concentration
Summary of the method: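 Luminescence from HiBiT-tagged endogenous HLA-B*08:01 served as the MHC class I read-out. CRISPR-engineered C25cl48 human myoblasts received 4.0 ng/ml IFN-beta plus compound for 24 hrs, with an 11-point, 1:3 series topping at 46 uM final.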
Potency means the concentration at half of the fitted maximal effect.

Structure (SMILES)	activity change, negative = inhibition	Potency
O=c1cc(O)c(Cl)c[nH]1	14.1%	
CCN[C@H]1C[C@H](C)S(=O)(=O)c2sc(S(N)(=O)=O)cc21	13.1%	
CCC(=O)O[C@]1(C(=O)CCl)[C@@H](C)C[C@H]2[C@@H]3CCC4=CC(=O)C=C[C@]4(C)[C@@]3(F)[C@@H](O)C[C@@]21C	-41.2%	
O=P(O)(O)C(O)(Cc1cccnc1)P(=O)(O)O	7.72%	
CC(C)C[C@H](NC(=O)[C@H](CCc1ccccc1)NC(=O)CN1CCOCC1)C(=O)N[C@@H](Cc1ccccc1)C(=O)N[C@@H](CC(C)C)C(=O)[C@@]1(C)CO1		0.0262 µM (active)
CC(C)Cn1cnc2c(N)nc3ccccc3c21	-14.7% [at 15.5 µM]	
COc1ccc(-c2ccc3cc(C(=O)O)ccc3c2)cc1C12CC3CC(CC(C3)C1)C2	-10.2%	
O=NN(CCCl)C(=O)NC1CCCCC1	9.36%	
CC(=O)[C@H]1CC[C@H]2[C@@H]3CC=C4C[C@@H](O)CC[C@]4(C)[C@H]3CC[C@]12C	7.73%	
CN(C)c1ccc(C(=C2C=CC(=[N+](C)C)C=C2)c2ccc(N(C)C)cc2)cc1		3.7 µM (active)
Nc1nc(N)nc(-c2cc(Cl)ccc2Cl)n1	-24%	
C#CCN[C@@H]1CCc2ccccc21	13.9%	
CC(=O)Oc1ccccc1C(=O)Nc1ncc([N+](=O)[O-])s1		23.4 µM (active)
CCOCC(O)COc1ccc(NC(=O)CC[S+](C)C)cc1 (configuration not stated)	-8.14%	
COc1ccc(C(=O)CC(=O)c2ccc(C(C)(C)C)cc2)cc1	-7.33%	
O=S(=O)(c1cccc2cnccc12)N1CCCNCC1	-28.8%	
CNNCc1ccc(C(=O)NC(C)C)cc1	7.49%	
